The compounds below were run against Receptor tyrosine-protein kinase erbB-2 (Homo sapiens) (UniProt P04626). Conditions: at 0.1 µM.
Receptor tyrosine-protein kinase erbB-2 (Homo sapiens), sequence (P04626 whole entry): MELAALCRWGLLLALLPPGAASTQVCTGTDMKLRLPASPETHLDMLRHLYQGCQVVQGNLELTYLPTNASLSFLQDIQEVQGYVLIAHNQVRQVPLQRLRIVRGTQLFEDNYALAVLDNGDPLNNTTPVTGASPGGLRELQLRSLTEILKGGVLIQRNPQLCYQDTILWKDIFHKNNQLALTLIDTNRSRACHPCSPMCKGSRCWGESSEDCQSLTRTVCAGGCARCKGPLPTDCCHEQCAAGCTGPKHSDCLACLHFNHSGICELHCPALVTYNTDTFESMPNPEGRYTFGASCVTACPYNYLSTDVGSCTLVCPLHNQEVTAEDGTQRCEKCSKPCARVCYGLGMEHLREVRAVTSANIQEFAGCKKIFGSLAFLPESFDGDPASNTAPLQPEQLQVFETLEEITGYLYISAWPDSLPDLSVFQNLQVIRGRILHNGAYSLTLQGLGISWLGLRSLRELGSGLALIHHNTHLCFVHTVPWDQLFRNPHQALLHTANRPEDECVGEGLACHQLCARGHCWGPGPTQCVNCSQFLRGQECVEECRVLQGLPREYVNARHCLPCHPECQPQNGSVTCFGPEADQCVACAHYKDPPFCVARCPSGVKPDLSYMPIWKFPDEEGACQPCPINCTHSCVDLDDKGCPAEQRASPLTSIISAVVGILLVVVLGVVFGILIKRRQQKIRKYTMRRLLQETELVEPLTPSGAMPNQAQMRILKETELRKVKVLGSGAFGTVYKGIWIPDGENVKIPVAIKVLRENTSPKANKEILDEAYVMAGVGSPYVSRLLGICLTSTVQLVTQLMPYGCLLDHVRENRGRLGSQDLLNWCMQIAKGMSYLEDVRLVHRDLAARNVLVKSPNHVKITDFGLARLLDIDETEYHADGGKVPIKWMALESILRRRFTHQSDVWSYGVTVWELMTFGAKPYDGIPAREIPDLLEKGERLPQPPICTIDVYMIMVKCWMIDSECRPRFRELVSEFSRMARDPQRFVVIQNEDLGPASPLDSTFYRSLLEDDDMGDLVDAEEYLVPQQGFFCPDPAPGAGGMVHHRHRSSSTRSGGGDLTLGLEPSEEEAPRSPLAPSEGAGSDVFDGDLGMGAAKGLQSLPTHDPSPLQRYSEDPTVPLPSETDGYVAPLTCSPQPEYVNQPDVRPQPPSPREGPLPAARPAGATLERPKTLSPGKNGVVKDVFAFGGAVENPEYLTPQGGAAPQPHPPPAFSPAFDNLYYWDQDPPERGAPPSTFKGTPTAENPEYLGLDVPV

Structure (SMILES)	inhibition [%]
O=C1Nc2ccc(-c3cccnc3)cc2C1=Cc1cc(Br)c(O)c(Br)c1	-0.94
CN(C)c1cc2c(Nc3ccc4c(cnn4Cc4ccccc4)c3)ncnc2cn1	53.4
CCS(=O)(=O)c1ccc(OC)c(Nc2nccc(N(C)c3ccc4c(C)n[nH]c4c3)n2)c1	7.28
COC(=O)c1cncc(/C=C/c2c(C)cc(O)cc2C)c1	1.31
O=S(=O)(CCOCc1ccc(-c2ccc3ncnc(Nc4ccc(OCc5cccc(F)c5)c(Cl)c4)c3c2)o1)c1ccccc1	11.6
O=C(Nc1ccc(Oc2ccc3[nH]c(NC(=O)c4ccco4)nc3c2)cc1)Nc1cc(C(F)(F)F)ccc1F	-0.1
Cc1cc(-c2ccccn2)cc(C)c1/C=C/c1cncc(-c2nn[nH]n2)c1	-0.2
Cc1cc(O)cc(C)c1/C=C/c1cncc(C(=O)N(C)C)c1	1.35
CS(=O)(=O)Nc1cccc(-c2ccc3c(NC(=O)C4CC4)n[nH]c3c2)c1	0.54
CN(C)CCCn1c(-c2nonc2N)nc2cnccc21	5.72
CCn1c(-c2nonc2N)nc2c(C#CC(C)(C)O)nc(OCCNC)cc21	0.68
Cc1ccc2c(c1)/C(=N/Nc1ccc(S(N)(=O)=O)cc1)C(=O)N2	0.1
Cc1ccc2c(-c3ccnc(Nc4cccc(C(F)(F)F)c4)n3)c(-c3ccccc3)nn2n1	5.37
FC(F)(F)c1ccc(-c2nn3ncccc3c2-c2ccnc(Nc3ccc4c(c3)OCCO4)n2)cc1	3.02
Cc1ccc(Nc2ccnc(Nc3cccc(C(N)=O)c3)n2)cc1O	2.41
COc1cc2ncnc(Nc3ccc4c(cnn4Cc4ccccc4)c3)c2cc1OC	32.4
Cc1nc(-c2ccccc2)n2nc(NCCCN3CCOCC3)ncc12	1.95
COc1ccc2ncnc(Nc3ccc(OCc4ccccc4)cc3)c2c1	1.73

What follows are compounds tested against Receptor tyrosine-protein kinase erbB-2 (Homo sapiens) (UniProt P04626). Conditions: at 1 µM.

Structure (SMILES)	inhibition [%]
CN(C)C(=O)O[C@@H]1CN[C@@H](C#Cc2cc3ncnc(Nc4ccc(OCc5cccc(F)c5)c(Cl)c4)c3s2)C1	27.1
N#Cc1c(NC(=O)c2ccccc2F)sc2c1CCCC2	1.39
Cc1ccc2c(-c3ccnc(Nc4ccc5c(c4)OCCO5)n3)c(-c3ccc(C(F)(F)F)cc3)nn2n1	4.1
COc1cccc(-n2nc(C)c3c(N/N=C(\C)c4ccncc4)ncnc32)c1	2.47
NS(=O)(=O)c1ccc(N/N=C2\C(=O)Nc3ccc(Cl)cc32)cc1	4.3
CCOc1nccc2c1nc(-c1nonc1N)n2CC	9.5
Cc1ccc(C(=O)NC2CC2)cc1-c1ccc2[nH]ncc2c1	-4.83
c1ccc(Nc2ncc(-c3ccccc3)o2)cc1	8.36
Cc1cc(Cl)cc2c1NC(=O)C2=NNc1ccc(S(N)(=O)=O)cc1	3.15
O=C1Nc2ccccc2/C1=C/Nc1ccc2[nH]c(=O)[nH]c2c1	2.8
Nc1nccc(-c2c(-c3ccc(F)cc3)ncn2CCCN2CCOCC2)n1	6.08
[O-][S+]1CCN(Cc2ccc(-c3ccc4ncnc(Nc5ccc(OCc6ccccc6)c(Cl)c5)c4c3)o2)CC1	72.6
NS(=O)(=O)c1cccc(-c2cc3ccncc3cc2OCc2ccccc2)c1	-3.29
CCCN1CCCC(c2ccc(Nc3nc(Nc4cc(F)ccc4C(N)=O)c4cc[nH]c4n3)c(OC)c2)C1 (configuration not stated)	3.37
OCc1ccc(-c2nc(-c3ccccn3)c(-c3ccc4c(c3)OCO4)[nH]2)cc1	-3.06
COc1ccc(-c2nn3ncccc3c2-c2ccnc(Nc3cccc(C(F)(F)F)c3)n2)cc1	9.69
O=C1Nc2ccc(-c3cccnc3)cc2C1=Cc1cc(Br)c(O)c(Br)c1	4.88

Structure (SMILES)	inhibition [%]
CN(C)c1cc2c(Nc3ccc4c(cnn4Cc4ccccc4)c3)ncnc2cn1	86.6
CCS(=O)(=O)c1ccc(OC)c(Nc2nccc(N(C)c3ccc4c(C)n[nH]c4c3)n2)c1	13.4
COC(=O)c1cncc(/C=C/c2c(C)cc(O)cc2C)c1	2.82
O=S(=O)(CCOCc1ccc(-c2ccc3ncnc(Nc4ccc(OCc5cccc(F)c5)c(Cl)c4)c3c2)o1)c1ccccc1	69.8
O=C(Nc1ccc(Oc2ccc3[nH]c(NC(=O)c4ccco4)nc3c2)cc1)Nc1cc(C(F)(F)F)ccc1F	-0.1
Cc1cc(-c2ccccn2)cc(C)c1/C=C/c1cncc(-c2nn[nH]n2)c1	8.13
Cc1cc(O)cc(C)c1/C=C/c1cncc(C(=O)N(C)C)c1	-0.95
CS(=O)(=O)Nc1cccc(-c2ccc3c(NC(=O)C4CC4)n[nH]c3c2)c1	-4.31
CN(C)CCCn1c(-c2nonc2N)nc2cnccc21	4.73
CCn1c(-c2nonc2N)nc2c(C#CC(C)(C)O)nc(OCCNC)cc21	3.83
Cc1ccc2c(c1)/C(=N/Nc1ccc(S(N)(=O)=O)cc1)C(=O)N2	-4.77
Cc1ccc2c(-c3ccnc(Nc4cccc(C(F)(F)F)c4)n3)c(-c3ccccc3)nn2n1	37.7
FC(F)(F)c1ccc(-c2nn3ncccc3c2-c2ccnc(Nc3ccc4c(c3)OCCO4)n2)cc1	12.5
Cc1ccc(Nc2ccnc(Nc3cccc(C(N)=O)c3)n2)cc1O	5.7
COc1cc2ncnc(Nc3ccc4c(cnn4Cc4ccccc4)c3)c2cc1OC	83
Cc1nc(-c2ccccc2)n2nc(NCCCN3CCOCC3)ncc12	5.51
COc1ccc2ncnc(Nc3ccc(OCc4ccccc4)cc3)c2c1	30.9

From ChEMBL document CHEMBL1961873, “Compounds: GSK PKIS; Assays: Nanosyn kinase panel” (2012)
